Screening data (PubChem BioAssay)
Hits are enriched below; roughly 3.5% of the tested compounds scored in any of these assays.
MITF inh: MITF inhibitors, primary screen, biochemical, AlphaScreen, human | inhibition, % at 2.6 µM | AlphaScreen MITF homodimerization, bead proximity signal | hit rate 0.91% among 650,000 | Microphthalmia-associated transcription factor (Homo sapiens), O75030 | AID 1259374, 2018; in the data active = inhibition above about 50%
Target sequence (O75030 whole entry, looked up): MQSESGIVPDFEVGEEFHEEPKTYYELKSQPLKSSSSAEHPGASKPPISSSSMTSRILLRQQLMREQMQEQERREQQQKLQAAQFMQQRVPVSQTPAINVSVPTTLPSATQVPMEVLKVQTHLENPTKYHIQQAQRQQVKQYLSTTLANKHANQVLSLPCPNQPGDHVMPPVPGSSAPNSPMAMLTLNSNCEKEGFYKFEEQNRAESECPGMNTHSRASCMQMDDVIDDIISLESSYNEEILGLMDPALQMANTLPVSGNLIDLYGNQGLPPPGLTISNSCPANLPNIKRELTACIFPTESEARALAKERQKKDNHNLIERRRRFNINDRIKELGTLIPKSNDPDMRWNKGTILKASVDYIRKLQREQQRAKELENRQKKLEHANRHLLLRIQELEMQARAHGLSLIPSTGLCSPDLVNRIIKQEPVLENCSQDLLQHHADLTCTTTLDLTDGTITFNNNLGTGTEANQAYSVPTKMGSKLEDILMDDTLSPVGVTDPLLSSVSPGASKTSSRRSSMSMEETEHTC
GPR151 activ: activators of human GPR151, primary screen, cell-based, PathHunter beta-arrestin, luminescence; G-protein coupled receptor 151 (Homo sapiens), Q8TDV0; PathHunter beta-arrestin GPR151 cells; activation, % at 11.2 µM; hit rate 1% among 650,000; AID 1508602, 2020; in the data active = activation above about 4.9%
FBW7 act: FBW7 E3 ligase activators, primary screen, biochemical, AlphaScreen, human; F-box/WD repeat-containing protein 7 (Homo sapiens), Q969H0; AlphaScreen FBW7–phospho-cyclin E peptide binding, activator screen; normalized activity (activation), % at 26.1 µM; hit rate 0.13% among 650,000; in the data active = normalized activity above about 1.9%;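 also: purified mutant Fbw7 with reduced substrate affinity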
TEAD-YAP inh: TEAD-YAP interaction inhibition, primary screen, TEAD-YAP interaction inhibitor project, luminescence, HEK-TIYL cells; inhibition, % at 9.12 µM; AID 1259422, 2018; TEAD-Gal4/YAP UAS-luciferase luminescence; hit rate 1.4% among 640,000; in the data active = inhibition above about 32%
Hits are given with their value; i = inactive; nt = no result given; ! = a repeat was not active.

SMILES	MITF inh	GPR151 activ	FBW7 act	TEAD-YAP inh
Cc1ccccc1C(=O)Nc1ccc2nc(NC(=O)c3ccccc3C)sc2c1	i	i	i	55
COc1ccc(O)c(/C=N/n2c(C)csc2=NC(C)C)c1	i	i	i	41.4
CC1=C(C#N)C(c2cc([N+](=O)[O-])ccc2OC(F)F)C(C#N)=C(C)N1	i	i	i	42
c1ccc2[nH]c(CNc3nc(N4CCC(N5CCOCC5)CC4)nc4c3ncn4-c3ccsc3)nc2c1	i	i	i	54
O=C(O)C1Nc2c(C(=O)N3CCCC3)cccc2C2C=CCC12 (stereo not drawn)	80	i	i	i
C=CCn1c(SCC(=O)NCc2cccnc2)nc2sc3c(c2c1=O)CCC3	i	i	i	i
COc1cc(SC)ccc1C(=O)N1CCN(Cc2ccc3c(c2)OCO3)CC1	i	i	i	32
Cc1ccc(-n2nc3ccc(NC(=O)c4oc5ccccc5c4C)cc3n2)cc1	i	i	i	i
CN(C)c1ccnc2sc(C(N)=O)c(N)c12	i	i	i	52.8
CC(=O)c1c(C(C)=O)c(C)n(-c2ccc(C)cc2C)c1C	i	i	i	i
c1csc(-c2cn3ccc4ccccc4c3n2)c1	i	i	2.5	i
CCOc1ccccc1CN1CCC(N2CCOCC2)CC1	i	i	i	i
O=C(Nc1cccc(C(F)(F)F)c1)c1ccc(Cl)c([N+](=O)[O-])c1	i	i	i	62
CCOC(=O)/C(C#N)=C/c1ccc(OCc2c(C)no[n+]2[O-])c(OC)c1	i	i	i	i
CCN(CCCNS(=O)(=O)c1ccc2c(c1)oc(=O)n2C)c1cccc(C)c1	i	i	i	i
O=C(O)CN1C(=O)/C(=C\c2ccc(O)cc2O)SC1=S	87.5	i	i	i
Cc1ccc(NC(=O)CCC2CCCC2)c([N+](=O)[O-])c1	i	i	i	i
CC(=O)c1cn(CC(=O)Nc2cccc(C)c2C)c2ccccc12	i	i	i	40
Cc1sc2ncnc(NCCc3ccc4c(c3)OCCO4)c2c1C	i	i	i	57
COc1ccc(N2CCN(C3CCCN(Cc4ccncc4)C3)CC2)cc1 (stereo not drawn)	i	i	i	i
Cc1cccc(-n2c(SCC#N)nc3c(c2=O)C2(CCCCC2)Cc2ccccc2-3)c1	i	i	i	i
CCN(CC)S(=O)(=O)c1ccc(C(=O)Nc2nc(-c3ccc(C)cc3C)cs2)cc1	i	i	i	i
CC(=O)NC1=NN(C(C)=O)C(C)(c2cccc(OC(=O)c3ccccc3)c2)S1 (stereo not drawn)	i	i	i	61
O=C(Nc1ccc(N2CCOCC2)cc1)C1CCN(c2ccc(Nc3ccc4ncccc4c3)nn2)CC1	i	i	i	40
Cc1cccc(OCC(=O)Nc2nccs2)c1	i	i	i	53.5
SMILES	MITF inh	GPR151 activ	FBW7 act	TEAD-YAP inh
CN(C)C(=O)CSc1nnc(-c2ccco2)n1C	i	i	2.1	i
O=C1NC(=S)NC(=O)C1=Cc1cn(-c2ccccc2)nc1-c1cccs1	75	i	i	i
Cc1cc2c(NC3CCCN(C(=O)C(O)c4ccc(Cl)cc4)C3)cccc2nn1 (stereo not drawn)	56	i	i	i
CCOc1ccc(C2NN=C(c3ccccc3)S2)cc1 (stereo not drawn)	i	i	i	71
COc1ccc(-c2nc(C(N)=O)c3[nH]c(=O)n(-c4ccccc4OC)c3n2)cc1OC	i	i	i	32
OC(c1ccc2c(c1)CN(Cc1ccco1)CCO2)c1ccccn1 (stereo not drawn)	i	i	i	i
Cc1cc(C)c(C#N)c(SCc2nnc(-c3ccc(Cl)cc3)o2)n1	i	i	i	i
CC(C)(C)NC(=O)CSc1nc2ccc(Cl)cc2o1	i	i	i	i
Clc1cccc(-n2cc(-c3ccccc3)c3c(N4CCN(c5ccccc5Cl)CC4)ncnc32)c1	i	i	i	i
N=c1sccn1CC(=O)c1ccc2c(c1)OCCO2	i	i	i	35
O=[N+]([O-])c1c(Nc2ccccc2)n[nH]c1-c1nnco1	i	i	i	i
COc1ccc(OC)c(CN2CCCC(C(=O)NN)C2)c1 (stereo not drawn)	i	i	i	i
COCCNc1ccc2ncc(-c3ccccc3F)n2n1	i	i	i	49
CC(C)CS(=O)(=O)C1=NSC2=NC(=O)/C(=C\c3ccc(Br)o3)C(=N)N21	77	i	i	i
O=C(Cc1ccc(Cl)cc1)NCC(c1cccs1)N1CCOCC1 (stereo not drawn)	i	i	i	i
O=C(C1CC1)N(CC1CCCO1)c1nc(-c2ccc(Cl)cc2)cs1 (stereo not drawn)	i	i	i	i
CCCCNC(=O)Cn1c(C)nc2sc(C)c(C)c2c1=O	i	i	i	i
Cc1cc2nnc(SCC(=O)Nc3ccc4[nH]c(=O)[nH]c4c3)n2c2ccccc12	i	i	i	i
CC1=C(C(=O)Nc2ccc(C)cn2)C(c2ccc3c(c2)OCO3)C2=C(CCCC2=O)N1 (stereo not drawn)	i	i	i	i
O=C1C2C(c3ccccc3)OC3(C(=O)c4ccccc4C3=O)C2C(=O)N1c1ccccc1 (stereo not drawn)	i	i	i	i
CC(=O)Nc1ccc(Nc2nc(Nc3ccccc3)nc3c2ncn3-c2ccccc2)cc1	i	i	i	46
c1ccc(-c2cnc3c(Nc4ccc5[nH]ccc5c4)nccn23)cc1	i	i	i	i
O=C(CN(Cc1ccccc1)S(=O)(=O)c1ccc(F)cc1)Nc1cccc([N+](=O)[O-])c1	i	i	i	i
CCOC(=O)c1[nH]c(C)c(C(=O)Nc2ccc(OC)cc2OC)c1C	i	i	i	44.3
CC1=NN(c2cccc(Cl)c2)C(=O)/C1=C/c1ccc(-c2cccc(Cl)c2C)o1	i	i	i	i
SMILES	MITF inh	GPR151 activ	FBW7 act	TEAD-YAP inh
CCOC(=O)C1=C(O)/C(=C/c2ccc(OC)c(OC)c2OC)SC1=Nc1ccc(Cl)cc1	i	i	i	i
COc1cc(-c2ccc(N=Nc3ccc4c(S(=O)(=O)O)cc(S(=O)(=O)O)c(N)c4c3O)c(OC)c2)ccc1N=Nc1ccc2c(S(=O)(=O)O)cc(S(=O)(=O)O)c(N)c2c1O	77	i	i	nt
CCc1ccc(OCC(=O)Nc2ccc(C(=O)OCCOC)cc2)cc1	i	i	i	i
COc1ccc(CCNC(=O)c2ccc3c(c2)CC(c2nc4ccc(-c5ccnc(N)n5)cc4[nH]2)CO3)cc1 (stereo not drawn)	i	i	5.8	41
COC(=O)c1ccc(NC(=O)Cn2cnc(-c3ccc(OC)cc3)cc2=O)cc1	i	i	i	i
CCCNC(CC(=O)Nc1ccc(OC)cc1)C(=O)O (stereo not drawn)	i	i	i	i
Cc1sc2ncnc(NCC3COc4ccccc4O3)c2c1C (stereo not drawn)	i	i	i	48
